Data: PubChem BioAssay (NCATS)
Several values for one entry are separate records, joined by “and”; a condition that tells them apart may be missing. Equal entries are not always repeated. Records with an inconclusive call do not appear. Entries that show only a call come without a potency. A number with no mark means an inactive call. Activity calls are given as the source filed them. Calls come from the whole dose curve; as a rule, active = well fitted inhibition curve with a large enough effect; inconclusive = small, poorly fitted or top-dose-only effect; inactive = flat fitted curve, though single readings scatter.

Assays:
CRL-7250 = normal cell line; assay: Cytotoxic Profiling of Annotated Libraries Using Quantitative High-Throughput Screening (AID 1296008); conditions: Five cell lines viability, CellTiter-Glo ATP luminescence, 48-72 h; max response: stronger effect = lower value; note: potency is the fitted concentration of half-maximal effect
How it was run: (§1)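 Cytotoxicity was measured as CellTiter-Glo ATP luminescence, read after 10 min at room temperature. Compound treatment of the cells lasted 48 or 72 hr at 37 degrees Celsius in a qHTS format.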

HEK293 = assay: as above; conditions: Five cell lines viability, CellTiter-Glo ATP luminescence, 48-72 h; max response: stronger effect = lower value
How it was run: as §1

HaCat [1] = assay: as above; conditions: Five cell lines viability, CellTiter-Glo ATP luminescence, 48-72 h; max response: stronger effect = lower value
How it was run: as §1

KB-3-1 = assay: as above; conditions: Five cell lines viability, CellTiter-Glo ATP luminescence, 48-72 h; max response: stronger effect = lower value
How it was run: as §1

NIH3T3 = assay: as above; conditions: Five cell lines viability, CellTiter-Glo ATP luminescence, 48-72 h; max response: stronger effect = lower value
How it was run: as §1

HACAT [2] = assay: qHTS assay to identify novel small-molecules to repurpose for Merkel cell carcinoma treatment (AID 1296009); conditions: MCC and control cell lines, CellTiter-Glo viability, 72 h; at 44.8 µM (top of the series) unless noted
How it was run: (§2)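 After compound transfer in DMSO, plates were kept 72 hr at 37 degree celsius. Luminescent ATP signal from CellTiter-Glo served as viability measure, normalized against DMSO and no-cell controls.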

MCC-13 = assay: as above; conditions: MCC and control cell lines, CellTiter-Glo viability, 72 h; series mostly up to 46 µM
How it was run: as §2

MCC-26 = assay: as above; conditions: MCC and control cell lines, CellTiter-Glo viability, 72 h; series mostly up to 46 µM
How it was run: as §2

HEK293T = assay: as above; conditions: MCC and control cell lines, CellTiter-Glo viability, 72 h; at 44.8 µM (top of the series) unless noted
How it was run: as §2
Note: nearly all actives have a fitted effect of over 60% in size.

SMILES	outcome (CRL-7250)	max response (HEK293) [%]	outcome (HaCat [1])	max response (KB-3-1)	max response (NIH3T3)	outcome (HACAT [2])	Potency (MCC-13)	Potency (MCC-26)	max response (CRL-7250)	outcome (HEK293)	outcome (HEK293T)	max response (HaCat [1]) [%]	outcome (NIH3T3)	Potency (NIH3T3)	outcome (KB-3-1)
Cc1cc(O)c2c(O)c3c(O)cccc3cc2c1	inactive	-2.16	inactive	-20.5%	-2.19%	inactive	inactive	inactive	–	–	–	–	–	–	–
CC(=O)N[C@@H](CCC(N)=O)C(=O)O	–	–	inactive	-6.88%	-1.83%	inactive	inactive	inactive	-5.46%	inactive	inactive	–	–	–	–
Cc1ccc(/C=N/n2c(-c3ccccc3)csc2=S)cc1	–	1.19	inactive	-9.01%	-3.86%	inactive	inactive	inactive	-8.42%	–	–	–	–	–	–
CC(C)(C)C(=O)OCOC(=O)C1N2C(=O)CC2S(=O)(=O)C1(C)C (stereo unspecified)	–	–	inactive	-11.8%	2.05%	inactive	inactive	inactive	-2.99%	inactive	inactive	–	–	–	–
Brc1ccc([C@H]2CN3CCSC3=N2)cc1	–	3.24	–	5.27%	–	–	–	–	-3.15%	–	–	-7.1	inactive	–	–
CCN(CC)CCOc1ccc(/C(=C(\Cl)c2ccccc2)c2ccccc2)cc1	–	–	–	–	–	–	–	–	-10.3% and -19.3%	–	–	–	–	–	–
CC(C)N(CCC(=O)c1ccc2ccccc2c1)Cc1ccccc1	–	-116	inactive; activator	-5.46%	–	inactive; activator	–	–	-24.3%	–	–	–	–	10.3 µM (active)	–
CC(=O)[C@H]1CC[C@H]2[C@@H]3C=CC4=CC(=O)CC[C@@]4(C)[C@@H]3CC[C@]12C	–	-2.74	inactive	-2.29%	-20.6% and 1.55%	inactive	inactive	–	-2.73% and 1.98%	–	–	-26.7	–	–	–
CO/N=C(/C(=O)N[C@@H]1C(=O)N2C(C(=O)OCOC(=O)C(C)(C)C)=C(C)CS[C@H]12)c1csc(N)n1	inactive	4.75	inactive	-4.57%	0.923%	inactive	inactive	inactive	–	–	–	–	–	–	–
CC(=O)OCC(=O)[C@@]1(O)[C@H](OC(C)=O)C[C@H]2[C@@H]3CCC4=CC(=O)C=C[C@]4(C)[C@@]3(F)[C@@H](O)C[C@@]21C	inactive	–	inactive	1.08%	–	inactive	inactive	–	–	inactive	inactive	–	inactive	–	–
CC(C)=CCC/C(C)=C/CC/C(C)=C/CCC(=O)OC/C=C(\C)CCC=C(C)C	–	-2.81	inactive	-12.9%	–	inactive	inactive	inactive	-7.77%	–	–	–	inactive	–	–
O=C(CCCCCCCCC#CI)Oc1ccccc1	–	–	inactive	–	0.745%	inactive	inactive	inactive	1.88%	inactive	inactive	–	–	–	inactive
CO[C@@]1(NC(=O)CSC[C@@H](N)C(=O)O)C(=O)N2C(C(=O)O)=C(CSc3nnnn3C)CS[C@@H]21	–	–	inactive	-3.72%	-3.38%	inactive	inactive	inactive	1.25%	inactive	inactive	–	–	–	–
CCCCCC[C@@H](CCC)C(=O)O	–	–	inactive	-12.3%	–	inactive	inactive	inactive	-4.37%	inactive	inactive	–	inactive	–	–
C[N+]1(C)CCC(OC(=O)C(O)(c2ccccc2)C2CCCC2)C1 (stereo unspecified)	–	-9.88	inactive	-6.32% and -2.46%	-0.313%	inactive	inactive	inactive	2.29%	–	–	–	–	–	–
Cc1ccccc1C(=O)N1CC/C(=N\OS(=O)(=O)O)c2ccc(Cl)cc21	–	-7.21	–	9.71%	-8.25%	–	inactive	inactive	3.76%	–	–	-13.2	–	–	–
Cc1ccc(C(C)OC(=O)C2(C)CCC(C(=O)O)C2(C)C)cc1 (stereo unspecified)	–	–	inactive	–	–	inactive	inactive	inactive	3.77%	inactive	inactive	–	inactive	–	–
OC1(c2ccc(Cl)cc2)CCNCC1	–	–	inactive	–	-2.06%	inactive	inactive	inactive	-0.911%	inactive	inactive	–	–	–	–
NS(=O)(=O)c1ccc(N2CCCCS2(=O)=O)cc1	–	–	inactive	–	–	inactive	inactive	inactive	-11.1%	inactive	inactive	–	inactive	–	–
N[C@@H](Cc1cc(I)c(O)c(I)c1)C(=O)O	–	-5.41	–	-0.833%	-12.4%	–	inactive	inactive	1.61%	–	–	4.36	–	–	–
Oc1ccccc1-c1nnco1	inactive	–	inactive	–	1.39%	inactive	inactive	inactive	–	inactive	inactive	–	–	–	–
C[C@]12CCC(=O)C=C1CC[C@@H]1[C@@H]2[C@@H](O)C[C@@]2(C)[C@H]1CC[C@]2(O)C(=O)COC(=O)CCC(=O)O	–	3.66	–	-0.87%	–	–	inactive	inactive	-0.174%	–	–	-3.29	inactive	–	–
